{
  "source": "PubChem BioAssay (Tox21)",
  "note": "Records with an inconclusive call do not appear. Where a call stands in place of a potency, no number is given. Activity calls are given as the source filed them. Calls come from the whole dose curve. Potency is the fitted concentration of half-maximal effect.",
  "data": [
    {"target": "Acetylcholinesterase (Homo sapiens) (UniProt P22303)", "sequence (P22303 whole entry, looked up)": "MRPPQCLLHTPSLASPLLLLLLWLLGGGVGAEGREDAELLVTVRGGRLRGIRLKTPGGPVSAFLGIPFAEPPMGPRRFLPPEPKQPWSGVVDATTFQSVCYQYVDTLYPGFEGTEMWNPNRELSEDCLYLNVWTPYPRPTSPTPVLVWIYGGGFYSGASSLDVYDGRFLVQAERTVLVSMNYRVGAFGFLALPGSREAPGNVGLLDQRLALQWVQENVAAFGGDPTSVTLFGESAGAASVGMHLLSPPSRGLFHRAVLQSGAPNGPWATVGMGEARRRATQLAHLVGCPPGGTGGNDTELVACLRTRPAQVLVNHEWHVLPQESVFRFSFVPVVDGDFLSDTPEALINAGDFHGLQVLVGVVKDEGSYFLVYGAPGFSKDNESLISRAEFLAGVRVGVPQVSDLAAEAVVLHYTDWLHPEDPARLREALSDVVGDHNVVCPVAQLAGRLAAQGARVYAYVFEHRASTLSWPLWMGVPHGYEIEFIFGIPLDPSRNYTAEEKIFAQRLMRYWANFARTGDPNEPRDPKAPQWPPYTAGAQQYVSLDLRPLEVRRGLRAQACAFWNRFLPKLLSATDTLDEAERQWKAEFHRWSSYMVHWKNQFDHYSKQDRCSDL", "test": "Acetylcholinesterase (AChE) small molecule antagonists: colormetric cell-based qHTS assay (AID 1347395); note: nearly all actives have a fitted effect of over 30% in size", "settings": "SH-SY5Y cells AChE activity, colorimetric (Ellman); series mostly up to 115 µM", "in_short": "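SH-SY5Y cells; cpd 30 min 37 C; + DTNB/acetylthiocholine, 90 min 37 C; colorimetric thiocholine read; qHTS.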", "values": [
      {"molecule": "C[C@]12CC[C@H]3C(=CCc4cc(O)ccc43)[C@@H]1CCC2=O", "Potency": "inactive"},
      {"molecule": "C=CCOc1c(Br)cc(Br)cc1Br", "Potency": "inactive"},
      {"molecule": "CC(C)=CCC/C(C)=C\\C#N", "Potency": "inactive"},
      {"molecule": "NC(=O)c1ccccc1[N+](=O)[O-]", "Potency": "inactive"},
      {"molecule": "CC1(C)C(=O)N(CO)C(=O)N1CO", "Potency": "inactive"},
      {"molecule": "CC1(C)O[C@@H]2C[C@H]3[C@@H]4CCC5=CC(=O)CC[C@]5(C)[C@@]4(F)[C@@H](O)C[C@]3(C)[C@]2(C(=O)CCl)O1", "Potency": "inactive"},
      {"molecule": "CCCCCOC(=O)CCCC", "Potency": "inactive"},
      {"molecule": "CC(C)(C)c1cc(CCC(=O)NN)cc(C(C)(C)C)c1O", "Potency": "inactive"},
      {"molecule": "CN1CCCC(n2nc(Cc3ccc(Cl)cc3)c3ccccc3c2=O)CC1", "note": "(stereo not drawn)", "Potency": "17.4 µM (active)"},
      {"molecule": "CCc1cccc(C)c1N(C(=O)C(=O)O)C(C)COC", "note": "(stereo not drawn)", "Potency": "inactive"},
      {"molecule": "C=CCN1CCc2nc(N)sc2CC1", "Potency": "inactive"},
      {"molecule": "CC(C)CCCCOC(=O)c1ccccc1C(=O)OCCCCC(C)C", "Potency": "inactive"},
      {"molecule": "CCC(Cl)CCC(Cl)C(Cl)CC(Cl)C(Cl)C(Cl)CCl", "note": "(stereo not drawn)", "Potency": "inactive"},
      {"molecule": "Cc1ccccc1S", "Potency": "inactive"},
      {"molecule": "CCCc1ccc(OC)cc1", "Potency": "inactive"},
      {"molecule": "CC(C)COC(=O)COc1cc(Cl)c(Cl)cc1Cl", "Potency": "inactive"},
      {"molecule": "CC(C)(C)c1ccc(N)cc1", "Potency": "inactive"},
      {"molecule": "FC1(F)C(F)(F)C(F)(F)C2(F)C(F)(F)C(F)(F)C(F)(F)C(F)(F)C2(F)C1(F)F", "note": "(stereo not drawn)", "Potency": "inactive"},
      {"molecule": "CCCCOCCOC(=O)c1cccnc1", "Potency": "inactive"},
      {"molecule": "CCCCN(CCCC)C(C(N)=O)c1ccc(OC)cc1", "note": "(stereo not drawn)", "Potency": "inactive"},
      {"molecule": "O=C(O)c1c(Cl)cccc1Cl", "Potency": "inactive"},
      {"molecule": "CCCCCCCCCI", "Potency": "inactive"},
      {"molecule": "Cc1cc(=O)c2c(O)c3c(O)cc(=O)c4c3c3c(cc(O)c1c23)C(C)(C)C=4O", "activity, negative = inhibition": "0.337% [at 23.6 µM] (inactive)"}
    ]}
  ]
}
